In this test the target is furin, P09958. As to the kind of experiment: furin cleavage Z-score vs untreated control; higher = more cleavage, active = 3.5 or more, inactive = 1 or less, 8 variable residues between constant flanks. The method in brief:
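Purified furin cleaved 8-mer peptides that were fused to a cDNA oligonucleotide and held on magnetic beads by their N-terminus. Each 0.01 ml reaction used a 1:10 enzyme:substrate ratio in 50 mM HEPES pH 7.5 with CaCl2 and NaCl and ran 7.5, 15 or 30 min. Released DNA was adapter-tagged by PCR and sequenced, and read counts gave abundance. The cleavage Z-score came from log counts against furin-free reactions, lowess-adjusted and scaled by median absolute deviation.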

The list shows a part of the results. No count for the full screen is at hand.

furin, P09958, sequence (P09958 whole entry, the tested form may be a part): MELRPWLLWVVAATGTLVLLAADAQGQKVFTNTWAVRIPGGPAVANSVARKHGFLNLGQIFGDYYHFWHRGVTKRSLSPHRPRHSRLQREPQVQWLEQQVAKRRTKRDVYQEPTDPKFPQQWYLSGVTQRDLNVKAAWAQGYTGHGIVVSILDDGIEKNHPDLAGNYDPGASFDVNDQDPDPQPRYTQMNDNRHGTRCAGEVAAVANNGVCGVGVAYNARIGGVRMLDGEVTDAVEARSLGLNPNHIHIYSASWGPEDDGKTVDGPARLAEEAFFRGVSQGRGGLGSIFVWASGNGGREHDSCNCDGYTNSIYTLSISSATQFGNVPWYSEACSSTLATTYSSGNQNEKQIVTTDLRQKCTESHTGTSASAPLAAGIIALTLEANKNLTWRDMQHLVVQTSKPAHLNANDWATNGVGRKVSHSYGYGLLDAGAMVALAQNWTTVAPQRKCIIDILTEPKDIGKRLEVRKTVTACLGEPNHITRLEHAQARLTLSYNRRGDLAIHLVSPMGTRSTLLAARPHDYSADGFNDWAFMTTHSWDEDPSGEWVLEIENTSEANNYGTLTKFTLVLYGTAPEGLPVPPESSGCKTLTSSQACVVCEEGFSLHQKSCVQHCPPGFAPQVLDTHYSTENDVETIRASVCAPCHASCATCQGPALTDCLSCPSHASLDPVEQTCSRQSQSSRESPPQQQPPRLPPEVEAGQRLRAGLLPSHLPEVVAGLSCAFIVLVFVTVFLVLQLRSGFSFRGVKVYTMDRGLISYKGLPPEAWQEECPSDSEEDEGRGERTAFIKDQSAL

As to CAMEDCSQHLAGNASASA [HC1711], the “furin cleavage Z-score” value is, setting by setting: (7.5 min) 0.722 (inactive); (15 min) 2.02; (30 min) 1.16.
For the sequence CAIITSLTGRAGNASASA [HC682], the “furin cleavage Z-score” value runs as follows: (7.5 min) -0.473 (inactive); (15 min) 0.458 (inactive); (30 min) 0.0661 (inactive).
For the sequence CARLEVVTSTAGNASASA [HC2273], the “furin cleavage Z-score” value was 0.609 (inactive) (7.5 min), 1.11 (15 min) and -1.08 (inactive) (30 min).
For CARNARHADGAGNASASA [FS-3002], in that order: 3.28, 5.44 (active) and 3.84 (active).
CARNARNVSQAGNASASA [FS-3003]: the “furin cleavage Z-score” value reads like this: (7.5 min) 4.25 (active); (15 min) 6.14 (active); (30 min) 5.98 (active).
On the same counts, the results for CARNARIVHLAGNASASA [FS-1755] are 0.861 (inactive), 0.108 (inactive) and -0.00636 (inactive).
In the case of CARLARFADGAGNASASA [FS-2429], the “furin cleavage Z-score” value is, setting by setting: (7.5 min) -1.13 (inactive); (15 min) 2.8; (30 min) 0.514 (inactive).
On the same counts, the results for CAAQPGYPWPAGNASASA [HC199] are 0.109 (inactive), 0.367 (inactive) and 0.143 (inactive).
For CAEYPVGSQLAGNASASA [HC1237], in that order: -1.22 (inactive), -1.49 (inactive) and -1.3 (inactive).
CARQKRSINLAGNASASA [FS-2587]: the “furin cleavage Z-score” value is 7.01 (active) (7.5 min), 6.9 (active) (15 min) and 10.1 (active) (30 min).
On the same counts, the results for CASTPCSAHEAGNASASA [HC2572] are -0.869 (inactive), -0.151 (inactive) and 0.67 (inactive).
For CARQKRSIHEAGNASASA [FS-3036], in that order: 9.78 (active), 11 (active) and 9.29 (active).
On to CARQTRSSTEAGNASASA [FS-2174], for which the “furin cleavage Z-score” value was 0.51 (inactive) (7.5 min), 2.13 (15 min) and 2.17 (30 min).
With CARQKRSMEEAGNASASA [FS-3260], the “furin cleavage Z-score” value was 7.94 (active) (7.5 min), 7.89 (active) (15 min) and 8.14 (active) (30 min).
For CAVEKRGVHEAGNASASA [FS-1813], in that order: -1.62 (inactive), -0.803 (inactive) and -0.675 (inactive).
On the same counts, the results for CARVNRSVHEAGNASASA [FS-2244] are 0.826 (inactive), 3.34 and 3.78 (active).
In the case of CAREFDEMEEAGNASASA [HC1012], the “furin cleavage Z-score” value was -0.916 (inactive) (7.5 min), -1.39 (inactive) (15 min) and -1.93 (inactive) (30 min).
For CADIIICDECAGNASASA [HC816], in that order: -1.61 (inactive), -0.956 (inactive) and 0.174 (inactive).
For the sequence CARQIRGLEEAGNASASA [FS-2443], the “furin cleavage Z-score” value reads like this: (7.5 min) 0.837 (inactive); (15 min) 3.93 (active); (30 min) 3.31.
On to CARQKRIIGGAGNASASA [FS-2754], for which the “furin cleavage Z-score” value is -1.16 (inactive) (7.5 min), -0.537 (inactive) (15 min) and 0.0214 (inactive) (30 min).
For CARQKREIDVAGNASASA [FS-3035], in that order: 10.8 (active), 12.7 (active) and 11.5 (active).
For CARQKRSIVVAGNASASA [FS-2507], in that order: 7.83 (active), 9.33 (active) and 8.84 (active).
On the same counts, the results for CARQIRYSVPAGNASASA [FS-1767] are 0.304 (inactive), 0.942 (inactive) and -0.474 (inactive).
As for CAWLQYFLTRAGNASASA [HC583], the “furin cleavage Z-score” value by setting is: (7.5 min) -0.459 (inactive); (15 min) -0.712 (inactive); (30 min) -0.977 (inactive).
On the same counts, the results for CASWAIKWEYAGNASASA [HC516] are -0.904 (inactive), -1.39 (inactive) and 0.896 (inactive).
For CARGLRSIMEAGNASASA [FS-1709], in that order: -0.826 (inactive), 0.557 (inactive) and 1.78.
Regarding CAETKRSINEAGNASASA [FS-2539], the “furin cleavage Z-score” value was -1.27 (inactive) (7.5 min), -0.817 (inactive) (15 min) and -0.177 (inactive) (30 min).
Consider CARAVRSINEAGNASASA [FS-2411], for which the “furin cleavage Z-score” value (7.5 min) was 6.03 (active), the “furin cleavage Z-score” value (15 min) was 6.9 (active) and the “furin cleavage Z-score” value (30 min) is 7.81 (active).
In the case of CARDQRDKDGAGNASASA [FS-2412], the “furin cleavage Z-score” value (7.5 min) is 0.132 (inactive), the “furin cleavage Z-score” value (15 min) is -0.98 (inactive) and the “furin cleavage Z-score” value (30 min) was -1.37 (inactive).
For CARKRRSKSRAGNASASA [FS-2272], in that order: 5.87 (active), 6.56 (active) and 5.23 (active).
For CARKRRSQDGAGNASASA [FS-1858], in that order: 8.67 (active), 10.1 (active) and 6.23 (active).
Turning to CARKRRDTGGAGNASASA [FS-2346], the “furin cleavage Z-score” value (7.5 min) was 5.14 (active), the “furin cleavage Z-score” value (15 min) is 4.44 (active) and the “furin cleavage Z-score” value (30 min) was found to be 2.79.
On the same counts, the results for CATTPCSGSTAGNASASA [HC1938] are -0.179 (inactive), -0.988 (inactive) and -0.748 (inactive).
On the same counts, the results for CAEVVTETWVAGNASASA [HC153] are -0.809 (inactive), -0.763 (inactive) and -1.97 (inactive).
For CAEDGVNYATAGNASASA [HC240], in that order: -0.763 (inactive), -1.25 (inactive) and -0.298 (inactive).
Consider CARKRRQSEGAGNASASA [FS-1733], for which the “furin cleavage Z-score” value runs as follows: (7.5 min) 10.4 (active); (15 min) 12.6 (active); (30 min) 8.83 (active).
On the same counts, the results for CAKTRRSVDGAGNASASA [FS-2248] are 6.46 (active), 7.09 (active) and 5.86 (active).
On the same counts, the results for CARALRLVDGAGNASASA [FS-2410] are -0.828 (inactive), -0.615 (inactive) and -0.629 (inactive).
Take CARKRRLVAPAGNASASA [FS-2216]: the “furin cleavage Z-score” value (7.5 min) was 3.99 (active), the “furin cleavage Z-score” value (15 min) was 5.02 (active) and the “furin cleavage Z-score” value (30 min) was 5.53 (active).
As for CARPKRKVAPAGNASASA [FS-2284], the “furin cleavage Z-score” value by setting is: (7.5 min) 1.89; (15 min) 0.659 (inactive); (30 min) 3.08.
On the same counts, the results for CAYPVREKKDAGNASASA [FS-739] are -0.917 (inactive), 0.614 (inactive) and 0.838 (inactive).
Turning to CASKSRIKKDAGNASASA [FS-91], the “furin cleavage Z-score” value was 7.52 (active) (7.5 min), 6.56 (active) (15 min) and 6.64 (active) (30 min).
On the same counts, the results for CATERLYVGGAGNASASA [HC1499] are 0.0385 (inactive), 0.416 (inactive) and -0.694 (inactive).
On the same counts, the results for CALNPREKKDAGNASASA [FS-941] are -0.953 (inactive), 0.314 (inactive) and 0.019 (inactive).

These data come from the supplement of paper PMC3545927.
